Screens deposited in PubChem by several laboratories.
Rows were chosen to be rich in hits. Some 22% of all compounds tested hit in one or more screens of this group.
CYP2C19 inh: inhibitors of human CYP2C19; P33261; CYP2C19 Supersomes, luciferin-H EGE luminescence, 30 min; inhibition, % at 5 µM; hit rate 21% among 96,000;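 active = CYP2C19 inhibition above a set limit at 5 µM in the primary screen, cut at about 50% in these data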;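 also: plate controls were negative control wells for no effect and 2.5 mM tranylcypromine positive control for full effect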
Target sequence (P33261 whole entry, looked up): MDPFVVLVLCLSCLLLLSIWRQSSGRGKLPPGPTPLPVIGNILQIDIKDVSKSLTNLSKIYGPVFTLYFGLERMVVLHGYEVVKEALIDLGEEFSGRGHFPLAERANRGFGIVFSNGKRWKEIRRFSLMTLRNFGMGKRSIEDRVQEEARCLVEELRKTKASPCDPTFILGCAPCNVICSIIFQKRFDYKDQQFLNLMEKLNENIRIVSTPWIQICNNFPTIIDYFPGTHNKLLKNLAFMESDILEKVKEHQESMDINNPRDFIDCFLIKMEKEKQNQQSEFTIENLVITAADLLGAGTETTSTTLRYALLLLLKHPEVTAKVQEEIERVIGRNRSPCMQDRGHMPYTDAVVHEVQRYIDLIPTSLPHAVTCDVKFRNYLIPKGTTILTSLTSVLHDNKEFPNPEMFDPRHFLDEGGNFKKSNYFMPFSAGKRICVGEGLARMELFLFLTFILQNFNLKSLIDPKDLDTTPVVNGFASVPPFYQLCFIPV
Measles CPE: protection of cells from measles virus | hit rate 1.5% among 140,000 | Measles virus-infected cells, CPE protection, absorbance | protection (pct of control), % at 4 µM; in the data active = protection mostly above about 24%, no sharp cut-off; inactive = mostly below about 26%
CYP2C19 act: activators of human cytochrome P450 2C19. P33261. recombinant CYP2C19, luciferin-H EGE luminescence; active compounds read high; 0 = fully inhibited enzyme, 1 = untreated enzyme. activation factor at 5 µM. 96,000 tested, under 10 active;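 active = activation factor of at least 2 at 5 µM in the primary screen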;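 also: 0 = wells with 2.5 mM tranylcypromine and 1 = vehicle-only wells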
CYP2C9 activ: CYP2C9 (human) activation; P11712; recombinant CYP2C9, luciferin-H conversion, luminescence; active compounds read high; factor 1 = untreated enzyme, 0 = blocked; activation factor at 5 µM; hit rate 1.4% among 96,000; AID 1024;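 active = activation factor of 2 or more for CYP2C9 at a 5 µM dose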;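 also: 0 = sulfaphenazole-blocked wells and 1 = vehicle-only wells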
CYP2C9 inhib: blocks human cytochrome P450 2C9; P11712; CYP2C9 Supersomes, luciferin-H conversion, luminescence; inhibition, % at 5 µM; hit rate 20% among 96,000; AID 777;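 active = blocking of liver enzyme CYP2C9 beyond about 50% at 5 µM, limit read from the data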
* hit, by the source's call; . = no result shown.

SMILES | CYP2C19 inh | Measles CPE | CYP2C19 act | CYP2C9 activ | CYP2C9 inhib
C/C=C/c1ccccc1OCc1ccc(C(=O)OC)o1 | 27 | 2 | 0.7 | 0.8 | 22
Cc1ccc(-c2csc(NC(=O)COc3ccc(N(C)S(=O)(=O)c4ccc(C)cc4)cc3)n2)cc1 | . | 41 | . | . | .
O=C(Nc1ncc(Cc2ccccc2Cl)s1)c1ccc(-c2cccc([N+](=O)[O-])c2)o1 | . | 10 | . | . | .
COc1cc2nc(SCC(N)=O)n(CCC3=CCCCC3)c(=O)c2cc1OC | 18 | 30 | 0.8 | 0.7 | 35
CCOc1ccc(C(=O)CN2CCN(S(=O)(=O)c3ccc(Cl)cc3)CC2)cc1 | 58* | 4 | 0.4 | 0.8 | 24
CC(C)[C@H](NC(=O)c1ccccc1)C(=O)OCc1nc2scc(-c3ccccc3)c2c(=O)[nH]1 | . | 5 | . | . | .
Cc1ccc(N(CC(=O)NCc2ccccc2Cl)S(=O)(=O)c2cccs2)cc1 | 64* | 5 | 0.4 | 0.3 | 65*
O=C(/C=C/c1ccc([N+](=O)[O-])cc1)N1CCN(c2ccccc2F)CC1 | . | 19 | . | . | .
N#Cc1cn(CC(=O)N2CCc3ccccc3C2)c2ccccc12 | . | 5 | . | . | .
CC(C)Oc1ccc2c(=O)c(-c3ccccc3)coc2c1 | . | 2 | . | . | .
NS(=O)(=O)c1ccc(NC(=O)COC(=O)CCC2CCCCC2)cc1 | . | 3 | . | . | .
COc1ccc(N2CCN(c3nc4c(c(=O)[nH]c(=O)n4C)n3Cc3cccc(C)c3)CC2)cc1 | . | 8 | . | . | .
CCn1c(=NC(=O)c2ccc(S(=O)(=O)N3CCOCC3)cc2)sc2cccc(OC)c21 | 12 | 3 | 0.9 | 1.1 | -8
CC(=O)NS(=O)(=O)c1cccnc1Nc1ccc(Cl)c(Cl)c1 | 4 | 1 | 1 | 0.3 | 71*
CCC(C)c1ccccc1NC(=O)C1CCCO1 (configuration not stated) | 5 | 21 | 0.9 | 0.9 | 8
Cc1ccc(S(=O)(=O)N2CCC(C(=O)N3CCC(C(=O)NCC4CCCO4)CC3)CC2)cc1 (configuration not stated) | 0 | 13 | 1 | 0.8 | 17
Cc1ccc(NC(=O)CSCC(N)=O)cc1C | 12 | 40* | 0.9 | 1.1 | -14
Cc1cc(N2CCN(c3ccccc3Cl)CC2)n2cc(-c3ccccc3)nc2n1 | 8 | 30* | 0.9 | 0.4 | 58*
CCOC(=O)C1=C(C)Nc2nnnn2C1c1ccccc1Cl (configuration not stated) | . | 5 | . | . | .
Cn1cc(Cl)c(-c2nc3ccccc3[nH]2)n1 | 62* | 9 | 0.4 | 0.7 | 32
COc1cccc(/C=N\NC(=O)c2cc(OCC(F)(F)F)ccc2OCC(F)(F)F)c1 | 12 | 15 | 0.9 | 0.8 | 20
O=C(NCCn1ccc2ccccc21)c1ccc2c(c1)OCO2 | 65* | 7 | 0.3 | 0.9 | 13
COC(=O)c1ccccc1NC(=O)CSc1nc(-c2ccco2)cc(C(F)(F)F)n1 | 2 | 8 | 1 | 1 | 5
COc1cc(NC(=S)Nc2cccnc2)cc(OC)c1 | . | 6 | . | . | .
COc1ccc(N2CCN(c3c(S(=O)(=O)c4ccccc4)cnc4ccc(OC)cc34)CC2)cc1 | . | 23* | . | . | .
SMILES | CYP2C19 inh | Measles CPE | CYP2C19 act | CYP2C9 activ | CYP2C9 inhib
Cc1ccccc1C(=O)NC(=S)Nc1ccc(S(=O)(=O)N(C)c2ccccc2)cc1 | 87* | 14 | 0.1 | 0.2 | 82*
O=C(N/N=C/c1ccc(O)cc1)c1csc2ccccc12 | 19 | 13 | 0.8 | 3* | -199
Cc1ccccc1C(=O)N1CCN(c2nc(N3CCOCC3)nc(N3CCOCC3)n2)CC1 | -6 | 4 | 1.1 | 0.9 | 8
CCOC(=O)c1c(C)[nH]c(C(=O)O)c1C | 11 | 17 | 0.9 | 0.7 | 26
CCN(CC)CC#CCOC(=O)C(O)(c1ccccc1)C1CCCCC1 (configuration not stated) | . | 53 | . | . | .
CC(=O)Nc1ccc(S(=O)(=O)n2nc(C)cc2C)cc1 | 44 | 26 | 0.6 | 0.6 | 43
Cc1cccc(CCNC(=O)C2CCC(=O)N2Cc2ccc(F)cc2)c1 (configuration not stated) | 15 | 14 | 0.8 | 0.8 | 22
COc1cccc(-n2nc(C(=O)N3CC(C)CC(C)C3)c3ccccc3c2=O)c1 (configuration not stated) | 47 | 20 | 0.5 | 0.4 | 58*
Cc1ccc2[nH]c(=O)c(C(c3nnnn3C(C)(C)C)N(Cc3ccco3)CC3CCCO3)cc2c1 (configuration not stated) | 9 | 5 | 0.9 | 1 | 4
CCCn1c(NCc2cc(OC)ccc2OC)nc2ccccc21 | 68* | 3 | 0.3 | 0.7 | 28
COc1ccccc1NC(=O)c1ccc(Br)o1 | 33 | 20 | 0.7 | 2.4* | -138
COc1ccc(OC)c(-c2cc(C(=O)N3CCN(c4ncccn4)CC3)c3ccccc3n2)c1 | 65* | 5 | 0.3 | 0.1 | 89*
O=C(c1ccco1)N1CCN(Cc2nc3ccccc3c(=O)n2-c2ccc(F)cc2)CC1 | 36 | 9 | 0.6 | 0.3 | 70*
COCCCNC(=O)C1CCCCN1S(=O)(=O)c1ccc(F)cc1 (configuration not stated) | 10 | 11 | 0.9 | 0.9 | 6
CCCCCOC(=O)Cc1c(O)c2ccccc2n(C)c1=O | 79* | 7 | 0.2 | 0.6 | 44
COC(=O)CN1C(=S)N(c2ccc(Cl)cc2)C(=O)C1CC(=O)Nc1ccc(F)cc1 (configuration not stated) | . | 13 | . | . | .
CCOC(=O)c1[nH]c(=O)c2ccccc2c1O | . | 26 | . | . | .
O=c1c2c(nc(NCCO)n1CC1CCCCC1)-c1ccccc1CC21CCCC1 | 93* | 9 | 0.1 | 0 | 100*
C=CCn1c(SCc2csc(C)n2)nc2sc3c(c2c1=O)CCCC3 | 21 | 4 | 0.8 | 0.5 | 50*
Cc1ccnc(NS(=O)(=O)c2ccc(CC(C)C)cc2)c1 | 72* | 19 | 0.3 | 0.6 | 38
C/C(N)=C(/C#N)C(=O)COC(=O)CC12CC3CC(CC(C3)C1)C2 | 78* | 18 | 0.2 | 0.2 | 81*
COc1ccc(S(=O)(=O)N2CCC(C(=O)N3CCCCCC3)CC2)cc1 | 85* | 8 | 0.2 | 2.5* | -152
COCCNC(=O)C(c1cccs1)N(Cc1cccs1)C(=O)Cn1nnc2ccccc21 (configuration not stated) | . | 6 | . | . | .
CC(C)NC(=O)c1ccccc1NC(=O)CN(c1ccc2c(c1)OCO2)S(C)(=O)=O | 45 | 1 | 0.5 | 0.2 | 82*
OC(COc1ccc2ccccc2c1Br)Cn1ccnc1 (configuration not stated) | 99* | 4 | 0 | 0 | 96*
